# ± gives the standard deviation.
# T1: HaloTag-ATRX ADD domain (163-292)
# T1 chain: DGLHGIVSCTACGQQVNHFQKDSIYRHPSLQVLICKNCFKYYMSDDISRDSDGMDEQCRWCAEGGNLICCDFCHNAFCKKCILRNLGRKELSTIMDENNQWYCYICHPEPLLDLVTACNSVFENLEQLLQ
# Assays:
# Experiment in all cases: peptide microarray binding signal (635 nm), min-max normalized on array (fraction of array maximum); higher = stronger binding
# Conditions in all cases: peptide region: H3 11-23
# [1] = biological target: T1, HaloTag-ATRX ADD domain (163-292)
# Summary of the method: (§1)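 Triplicate spots of histone 13-mer peptide–cellulose conjugates with a Cy3 tracer were printed on nitrocellulose and probed for 1 h at 4°C with biotin-labelled HaloTag reader fusions (10 nM to 1 μM) plus streptavidin-Alexa Fluor 647 or rabbit histone antibodies (1:10,000 to 1:2,000) plus anti-rabbit Alexa 647. An Axon GenePix 4000B read the 635 nm channel. Binding signal is the spot-triplicate mean intensity after min-max scaling within each library.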
# [2] = biological target: HaloTag-ING2 PHD (mouse Ing2 200-280)
# Summary of the method: as §1
# [3] = biological target: anti-H3K4me3 antibody ab8580
# Summary of the method: as §1
# [4] = biological target: anti-H3K9me3 antibody ab8898
# Summary of the method: as §1
# [5] = peptide modifications: H3R17me1 H3K18me2, binder concentration: 1:2,000 dilution
# [6] = peptide modifications: H3R17me1 H3K18me2, binder concentration: 1:10,000 dilution
# [7] = peptide modifications: H3R17me1, binder concentration: 1:2,000 dilution
# [8] = peptide modifications: H3R17me1, binder concentration: 1:10,000 dilution
# [9] = peptide modifications: H3K14me3 H3R17me1, binder concentration: 1:2,000 dilution
# [10] = peptide modifications: H3K14me3 H3R17me1, binder concentration: 1:10,000 dilution
# [11] = peptide modifications: H3K14me3 H3R17cit, binder concentration: 1:2,000 dilution
# [12] = peptide modifications: H3K14me3 H3R17cit, binder concentration: 1:10,000 dilution
# [13] = peptide modifications: H3R17cit H3K18me1, binder concentration: 1:2,000 dilution
# [14] = peptide modifications: H3R17cit H3K18me1, binder concentration: 1:10,000 dilution
# [15] = peptide modifications: H3K14me3 H3K18me3, binder concentration: 1:2,000 dilution
# [16] = peptide modifications: H3K14me3 H3K18me3, binder concentration: 1:10,000 dilution
# [17] = peptide modifications: H3K18me1, binder concentration: 1:2,000 dilution
# [18] = peptide modifications: H3K18me1, binder concentration: 1:10,000 dilution
# [19] = peptide modifications: H3R17cit H3K18ac, binder concentration: 1:2,000 dilution
# [20] = peptide modifications: H3R17cit H3K18ac, binder concentration: 1:10,000 dilution
# [21] = peptide modifications: H3K18ac, binder concentration: 1:2,000 dilution
# [22] = peptide modifications: H3K18ac, binder concentration: 1:10,000 dilution
# [23] = peptide modifications: H3K18me3, binder concentration: 1:2,000 dilution
# [24] = peptide modifications: H3K18me3, binder concentration: 1:10,000 dilution
binder,measurement,setting,value
TGGKAPRKQLATK [H3 11-23 T G G K A P Rme Kme2 Q L A T K],peptide microarray binding signal,"[1]; peptide modifications: H3R17me1 H3K18me2, binder concentration: 50 nM",0.00837 ± 0.00068
same,peptide microarray binding signal,"[1]; peptide modifications: H3R17me1 H3K18me2, binder concentration: 500 nM",0.0122 ± 0.0013
same,peptide microarray binding signal,"[2]; peptide modifications: H3R17me1 H3K18me2, binder concentration: 10 nM",0.0167 ± 0.002
same,peptide microarray binding signal,"[2]; peptide modifications: H3R17me1 H3K18me2, binder concentration: 100 nM",0.0345 ± 0.0088
same,peptide microarray binding signal,[3]; [5],0.0126 ± 0.0083
same,peptide microarray binding signal,[3]; [6],0.0135 ± 0.01
same,peptide microarray binding signal,[4]; [5],0.00181 ± 0.00018
same,peptide microarray binding signal,[4]; [6],0.001557 ± 1.5e-05
TGGKAPRKQLATK [H3 11-23 T G G K A P Rme K Q L A T K],peptide microarray binding signal,"[1]; peptide modifications: H3R17me1, binder concentration: 50 nM",0.0101 ± 0.00079
same,peptide microarray binding signal,"[1]; peptide modifications: H3R17me1, binder concentration: 500 nM",0.0274 ± 0.0035
same,peptide microarray binding signal,"[2]; peptide modifications: H3R17me1, binder concentration: 10 nM",0.00877 ± 0.0015
same,peptide microarray binding signal,"[2]; peptide modifications: H3R17me1, binder concentration: 100 nM",0.0348 ± 0.0049
same,peptide microarray binding signal,[3]; [7],0.00176 ± 7.5e-05
same,peptide microarray binding signal,[3]; [8],0.00103 ± 2.1e-05
same,peptide microarray binding signal,[4]; [7],0.00326 ± 7.1e-05
same,peptide microarray binding signal,[4]; [8],0.00265 ± 0.00014
TGGKAPRKQLATK [H3 11-23 T G G Kme3 A P Rme K Q L A T K],peptide microarray binding signal,"[1]; peptide modifications: H3K14me3 H3R17me1, binder concentration: 50 nM",0.0176 ± 0.0022
same,peptide microarray binding signal,"[1]; peptide modifications: H3K14me3 H3R17me1, binder concentration: 500 nM",0.0147 ± 0.00081
same,peptide microarray binding signal,"[2]; peptide modifications: H3K14me3 H3R17me1, binder concentration: 10 nM",0.00609 ± 0.00015
same,peptide microarray binding signal,"[2]; peptide modifications: H3K14me3 H3R17me1, binder concentration: 100 nM",0.00772 ± 0.00033
same,peptide microarray binding signal,[3]; [9],0.00823 ± 0.00055
same,peptide microarray binding signal,[3]; [10],0.00502 ± 0.00025
same,peptide microarray binding signal,[4]; [9],0.0269 ± 0.0047
same,peptide microarray binding signal,[4]; [10],0.0115 ± 0.00069
TGGKAPRKQLATK [H3 11-23 T G G Kme3 A P Rcit K Q L A T K],peptide microarray binding signal,"[1]; peptide modifications: H3K14me3 H3R17cit, binder concentration: 50 nM",0.00273 ± 3.1e-05
same,peptide microarray binding signal,"[1]; peptide modifications: H3K14me3 H3R17cit, binder concentration: 500 nM",0.003095 ± 2.4e-05
same,peptide microarray binding signal,"[2]; peptide modifications: H3K14me3 H3R17cit, binder concentration: 10 nM",0.00603 ± 0.00019
same,peptide microarray binding signal,"[2]; peptide modifications: H3K14me3 H3R17cit, binder concentration: 100 nM",0.00709 ± 0.00015
same,peptide microarray binding signal,[3]; [11],0.00325 ± 7.6e-05
same,peptide microarray binding signal,[3]; [12],0.00257 ± 6e-05
same,peptide microarray binding signal,[4]; [11],0.00877 ± 0.0011
same,peptide microarray binding signal,[4]; [12],0.00519 ± 0.00016
TGGKAPRKQLATK [H3 11-23 T G G K A P Rcit Kme Q L A T K],peptide microarray binding signal,"[1]; peptide modifications: H3R17cit H3K18me1, binder concentration: 50 nM",0.00524 ± 6.5e-05
same,peptide microarray binding signal,"[1]; peptide modifications: H3R17cit H3K18me1, binder concentration: 500 nM",0.009239 ± 4.5e-05
same,peptide microarray binding signal,"[2]; peptide modifications: H3R17cit H3K18me1, binder concentration: 10 nM",0.00382 ± 0.00016
same,peptide microarray binding signal,"[2]; peptide modifications: H3R17cit H3K18me1, binder concentration: 100 nM",0.014 ± 0.0031
same,peptide microarray binding signal,[3]; [13],0.00383 ± 0.00052
same,peptide microarray binding signal,[3]; [14],0.0028 ± 0.00018
same,peptide microarray binding signal,[4]; [13],0.000846 ± 5.8e-05
same,peptide microarray binding signal,[4]; [14],0.000807
TGGKAPRKQLATK [H3 11-23 T G G Kme3 A P R Kme3 Q L A T K],peptide microarray binding signal,"[1]; peptide modifications: H3K14me3 H3K18me3, binder concentration: 50 nM",0.00652 ± 5.7e-05
same,peptide microarray binding signal,"[1]; peptide modifications: H3K14me3 H3K18me3, binder concentration: 500 nM",0.00876 ± 0.00042
same,peptide microarray binding signal,"[2]; peptide modifications: H3K14me3 H3K18me3, binder concentration: 10 nM",0.00865 ± 0.0015
same,peptide microarray binding signal,"[2]; peptide modifications: H3K14me3 H3K18me3, binder concentration: 100 nM",0.0149 ± 0.0019
same,peptide microarray binding signal,[3]; [15],0.45 ± 0.069
same,peptide microarray binding signal,[3]; [16],0.408 ± 0.048
same,peptide microarray binding signal,[4]; [15],0.18 ± 0.013
same,peptide microarray binding signal,[4]; [16],0.0505 ± 0.0048
TGGKAPRKQLATK [H3 11-23 T G G K A P R Kme Q L A T K],peptide microarray binding signal,"[1]; peptide modifications: H3K18me1, binder concentration: 50 nM",0.00433 ± 0.00015
same,peptide microarray binding signal,"[1]; peptide modifications: H3K18me1, binder concentration: 500 nM",0.0187 ± 0.00044
same,peptide microarray binding signal,"[2]; peptide modifications: H3K18me1, binder concentration: 10 nM",0.00979 ± 0.0017
same,peptide microarray binding signal,"[2]; peptide modifications: H3K18me1, binder concentration: 100 nM",0.0252 ± 0.0035
same,peptide microarray binding signal,[3]; [17],0.00217 ± 0.00021
same,peptide microarray binding signal,[3]; [18],0.00108 ± 1.9e-05
same,peptide microarray binding signal,[4]; [17],0.00293 ± 8.2e-05
same,peptide microarray binding signal,[4]; [18],0.00173 ± 6e-05
TGGKAPRKQLATK [H3 11-23 T G G K A P Rcit Kac Q L A T K],peptide microarray binding signal,"[1]; peptide modifications: H3R17cit H3K18ac, binder concentration: 50 nM",0.00473 ± 9.3e-05
same,peptide microarray binding signal,"[1]; peptide modifications: H3R17cit H3K18ac, binder concentration: 500 nM",0.0124 ± 0.00036
same,peptide microarray binding signal,"[2]; peptide modifications: H3R17cit H3K18ac, binder concentration: 10 nM",0.00364
same,peptide microarray binding signal,"[2]; peptide modifications: H3R17cit H3K18ac, binder concentration: 100 nM",0.0114 ± 0.0017
same,peptide microarray binding signal,[3]; [19],0.003 ± 0.00042
same,peptide microarray binding signal,[3]; [20],0.0028 ± 0.00011
same,peptide microarray binding signal,[4]; [19],0.000634 ± 2.6e-05
same,peptide microarray binding signal,[4]; [20],0.000865 ± 2.4e-05
TGGKAPRKQLATK [H3 11-23 T G G K A P R Kac Q L A T K],peptide microarray binding signal,"[1]; peptide modifications: H3K18ac, binder concentration: 50 nM",0.00715 ± 0.00076
same,peptide microarray binding signal,"[1]; peptide modifications: H3K18ac, binder concentration: 500 nM",0.023 ± 0.014
same,peptide microarray binding signal,"[2]; peptide modifications: H3K18ac, binder concentration: 10 nM",0.0127 ± 0.0019
same,peptide microarray binding signal,"[2]; peptide modifications: H3K18ac, binder concentration: 100 nM",0.0351 ± 0.016
same,peptide microarray binding signal,[3]; [21],0.00259 ± 0.002
same,peptide microarray binding signal,[3]; [22],0.00462 ± 0.00058
same,peptide microarray binding signal,[4]; [21],0.00184 ± 8.2e-05
same,peptide microarray binding signal,[4]; [22],0.00173 ± 8.8e-05
TGGKAPRKQLATK [H3 11-23 T G G K A P R Kme3 Q L A T K],peptide microarray binding signal,"[1]; peptide modifications: H3K18me3, binder concentration: 50 nM",0.0107 ± 0.00077
same,peptide microarray binding signal,"[1]; peptide modifications: H3K18me3, binder concentration: 500 nM",0.0257 ± 0.0005
same,peptide microarray binding signal,"[2]; peptide modifications: H3K18me3, binder concentration: 10 nM",0.00937 ± 0.00052
same,peptide microarray binding signal,"[2]; peptide modifications: H3K18me3, binder concentration: 100 nM",0.0178 ± 0.0018
same,peptide microarray binding signal,[3]; [23],0.257 ± 0.035
same,peptide microarray binding signal,[3]; [24],0.263 ± 0.14
same,peptide microarray binding signal,[4]; [23],0.0698 ± 0.0096
same,peptide microarray binding signal,[4]; [24],0.0292 ± 0.0022
